NR2F2 inh = NR2F2 transcriptional activity inhibitors, primary screen, cell-based, luciferase reporter, HEK293T, luminescence; HEK293T NGFI-A luciferase reporter; inhibition, % at 8.6 µM; 370,000 compounds, 0.7% hits;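 active = inhibition above a per-plate cutoff, mean inhibition of test wells between control levels plus 3 SD, cut at about 38% in these data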;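 note: cells cotransfected with COUP-TFII expression vector driving the NGFI-A reporter; 0% = median of COUP-TF2 test wells and 100% = reporter-only cells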
SRC1 inh = SRC1 coactivator transcriptional activity inhibitors, primary screen, cell-based, luminescence. HEK293 GAL4-SRC1 luciferase reporter. inhibition, % at 3.6 µM. Nuclear receptor coactivator 1 (Homo sapiens), Q15788. 360,000 compounds, 0.12% hits;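 active = inhibition above the campaign mean plus 3 SD, with each screening campaign given its own cutoff, cut at about 60% in these data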;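 note: 0% = DMSO treated cells and 100% = gossypol at 36 µM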
SRC2 inh = inhibition of GAL4-SRC2 driven luciferase reporter, primary screen, SRC2 inhibitor project, cell-based, luminescence; Nuclear receptor coactivator 2 (Homo sapiens), Q15596; HEK293 GAL4-SRC2 luciferase reporter; inhibition, % at 9 µM; 370,000 compounds, 0.17% hits;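 active = inhibition above the mean inhibition of all tested compounds plus 3 SD, set per campaign, cut at about 52% in these data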;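 note: 0% = DMSO treated cells and 100% = cells given Gossypol at 36 µM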
Gli-Sufu antag = Gli-Sufu pathway antagonists, primary screen, luciferase luminescence, Sufu-KO-LIGHT cells, uHTS | 340,000 compounds, 0.74% hits | Sufu-KO-LIGHT fibroblasts, Gli luciferase reporter luminescence | AID 588413, 2011 | inhibition, % at 5 µM;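 active = inhibition above about 55%, limit read from the data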;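 note: 0% = DMSO-treated cells and 100% = wells with medium but no cells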
NCOA3 inh = SRC3 coactivator transcriptional activity inhibitors, primary screen, cell-based, luminescence; HEK293 GAL4-SRC3 luciferase reporter; 360,000 compounds, 0.17% hits; Nuclear receptor coactivator 3 (Homo sapiens), Q9Y6Q9; inhibition, % at 3.6 µM;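 active = inhibition above a per-campaign cutoff, the mean of all compounds plus 3 SD, cut at about 60% in these data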;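 note: 0% = DMSO-treated cells and 100% = gossypol-treated cells at 36 µM; higher means less SRC3-driven luciferase light from the GAL4 reporter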
LRH-1 inv ag = LRH-1 (NR5A2) inverse agonists, primary screen, cell-based, luminescence, HEK293T, StAR-luciferase reporter. LRH-1 transfected, 24 h. 360,000 compounds, 0.13% hits. AID 602396, 2012. inhibition, % at 3.6 µM. Nuclear receptor subfamily 5 group A member 2 (Homo sapiens), O00482;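 active = inhibition above the mean inhibition of all tested compounds plus 3 SD, cut at about 73% in these data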;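 note: 0% = DMSO wells and 100% = reporter-only cells lacking LRH-1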
Target sequence (O00482 whole entry, looked up): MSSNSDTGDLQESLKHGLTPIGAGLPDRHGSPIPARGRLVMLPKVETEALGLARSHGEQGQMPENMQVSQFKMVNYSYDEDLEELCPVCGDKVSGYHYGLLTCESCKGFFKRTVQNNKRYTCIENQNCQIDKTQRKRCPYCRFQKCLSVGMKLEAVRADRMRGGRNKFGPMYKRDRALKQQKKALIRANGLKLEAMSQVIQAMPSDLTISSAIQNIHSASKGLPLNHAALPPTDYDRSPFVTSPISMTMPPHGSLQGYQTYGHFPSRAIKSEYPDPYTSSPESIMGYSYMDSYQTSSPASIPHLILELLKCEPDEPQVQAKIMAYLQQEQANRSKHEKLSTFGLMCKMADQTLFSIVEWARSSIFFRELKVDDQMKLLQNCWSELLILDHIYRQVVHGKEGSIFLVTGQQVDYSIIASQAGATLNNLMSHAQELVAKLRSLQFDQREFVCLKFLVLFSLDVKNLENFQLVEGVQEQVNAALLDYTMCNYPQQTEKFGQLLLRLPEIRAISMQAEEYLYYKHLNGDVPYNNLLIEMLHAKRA
VP16 Luc counter = Gal4-VP16 luciferase reporter inhibitors, counter-screen for COUP-TFII antagonist project, cell-based, luminescence, HEK293; shares compounds with NR2F2 inh; inhibition, % at 8.5 µM; 2,500 compounds, 25% hits; in the data active = inhibition above about 13%
COUP-TFII conf = NR2F2 transcriptional activity inhibitors, confirmation, cell-based, luciferase reporter, HEK293, triplicate | HEK293 NGFI-A luciferase reporter, luminescence | inhibition, % at 8.5 µM | 2,500 compounds, 45% hits | shares compounds with NR2F2 inh;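 active = mean inhibition over three repeats above a set limit taken from the earlier primary screen, cut at about 38% in these data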;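 note: 100% = cells given the luciferase reporter alone without the COUP-TF2 vector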
Starred values were filed as active, the others as inactive; · = not tested or not shown. An excerpt weighted towards active compounds, which were near 1.3% of everything screened.

SMILES	NR2F2 inh	SRC1 inh	SRC2 inh	Gli-Sufu antag	NCOA3 inh	LRH-1 inv ag	VP16 Luc counter	COUP-TFII conf
CC12CN3CCN(CC(C3)/C1=N/NC(N)=O)C2	0	-5	8	-3	15	-2	·	·
COc1ccc(CN2Cc3cnnn3-c3ccccc3C2C#N)cc1 (centres undefined)	59*	23	43	-6	46	36	26*	13
CCC1CN2CCc3cc(OC)c(OC)cc3C2CC1CC1NCCc2c1[nH]c1ccc(O)cc21 (centres undefined)	91*	96*	69*	87*	95*	98*	24*	90*
C=C(C=O)CC1CC(O)[C@]2(C)OC3CC4OC5C[C@]6(C)O[C@]7(C)CCC8OC9C[C@]%10(C)OC%11C(C)=CC(=O)OC%11CC%10OC9C[C@@H](C)C8OC7CC6O[C@]5(C)C/C=C\C4OC3CC2O1 (some centres undefined)	76*	·	·	·	·	·	1	9
COc1ccc(-c2nn(CCC#N)cc2C(=O)NCc2ccccc2)cc1[N+](=O)[O-]	4	6	-22	-2	-1	-5	·	·
CCOC(=O)[C@]12Cc3cc(Cl)ccc3[C@H]1N(CC(=O)OC)C(=O)c1ccccc12	·	·	·	·	·	57	·	·
C=CCn1c(O)c(C=NC2CCN(Cc3ccccc3)CC2)c(=O)[nH]c1=O	-3	12	10	2	17	-10	·	·
CCOC(=O)[C@]12Cc3ccc(C)cc3[C@H]1N(C1CCCCC1)C(=O)c1cc(OC)ccc12	52*	·	-2	·	·	62	23*	35
COC1CC2C=C(C)C=CC=CC(=O)NC(c3ccccc3)CC=CCCC(O)CC(=O)C2=C1O (centres undefined)	72*	41	-42	·	78*	99*	50*	73*
N#CC1c2ccccc2-n2nncc2CN1Cc1cc(Cl)cc(Cl)c1 (centres undefined)	84*	83*	86*	25	91*	93*	56*	64*
N#CCC[C@@H]1CC[C@]2(CCCN(Cc3ccncc3)C2)O1	15	·	6	·	·	·	·	·
CC(C)(C)NC(=O)C1CN=C(c2ccccc2)c2cc(Cl)ccc2N1C(=O)C1CCC1 (centres undefined)	-1	·	8	·	·	·	·	·
CC(=O)OC1CC2OC3C=C(C)CCC3(C)C1(C)C21CO1 (centres undefined)	85*	96*	69*	·	95*	103*	17*	72*
CN1CN(c2ccccc2)C2(CCN(CCCSc3ccccc3NC(=O)/C=C/c3ccccc3)CC2)C1=O	39*	3	-24	-4	14	4	·	·
CCC(C)(O)C(=O)OC1C(=O)OC2CC3C(C)=CC(O)C(O)C3(C)C3C4(O)OCC23C1C(C)C4O (centres undefined)	75*	53	29	·	71*	97*	10	62*
Cn1cc(C(=O)N2CCCCC2)c2ccccc21	-4	4	-14	-6	8	-5	·	·
O=C(O)C(Br)Br	15	·	16	·	·	·	·	·
Cc1ccc(-c2cc(-c3ccccc3)cc(-c3ccccc3)[n+]2-c2ccccc2)cc1	76*	56	75*	90*	84*	98*	31*	89*
CNCC(O)c1cc(OCc2ccccc2)c(OCc2ccccc2)cc1F (centres undefined)	5	-4	6	23	0	6	·	·
CCCN1CCC[C@@H](c2cccc(O)c2)C1	-9	-10	-25	15	10	22	·	·
N#CC1c2ccccc2-n2nncc2CN1S(=O)(=O)c1ccccc1 (centres undefined)	-6	6	0	-7	13	10	·	·
C=C(CC1CC(O)[C@]2(C)OC3CC4OC5C[C@]6(C)O[C@]7(C)CCC8OC9C[C@]%10(C)OC%11C(C)=CC(=O)OC%11CC%10OC9C[C@@H](C)C8OC7CC6O[C@]5(C)C/C=C\C4OC3CC2O1)C(=O)O (some centres undefined)	-10	-1	-2	-6	14	10	·	·
O=c1c2ccccc2nc(/C=C/c2ccccc2)n1-c1ccc(O)cc1	8	-17	8	-20	4	21	·	·
S=P(c1ccccc1)(c1ccccc1)c1c[n+](Cc2ccccc2)c2ccccn12	16	·	·	·	·	·	·	·
CC(=O)O[C@H]1C[C@@H]2OC3C=C(C)CCC3(C)[C@@]1(C)[C@@]21CO1 (some centres undefined)	77*	94*	69*	66*	92*	97*	16*	72*
SMILES	NR2F2 inh	SRC1 inh	SRC2 inh	Gli-Sufu antag	NCOA3 inh	LRH-1 inv ag	VP16 Luc counter	COUP-TFII conf
O=C1C=C2C=C[C@@H]3CC2(O1)[C@H]1CCCCN31	-3	-23	-17	-16	-1	-42	·	·
Cc1c(CCC(=O)N2C[C@H]3C[C@@H](C2)c2cccc(=O)n2C3)c(=O)oc2c(C)c(O)ccc12	17	-8	-22	·	-1	0	·	·
COc1ccc(CCNCc2sccc2C)cc1	-11	-3	-35	15	-13	-21	·	·
CC1=CC2OC3CC4OC(=O)C=CC=CC(C(C)O)OCC(O)C5(C)OC5C(=O)OCC2(CC1O)C4(C)C31CO1 (centres undefined)	92*	96*	65*	88*	93*	98*	19*	89*
CC(=NCC1CCCO1)c1c(O)n(-c2ccccc2C)c(=O)[nH]c1=O (centres undefined)	4	9	-8	-2	14	16	·	·
C=CCN1C[C@H](C)N(C(c2ccc(C(=O)N(CC)CC)cc2)c2cccc(OC)c2)CC1C (some centres undefined)	-6	·	-21	·	·	·	·	·
CCOC(=O)[C@]12Cc3cc(Cl)ccc3[C@H]1N(C1CCCCC1)C(=O)c1cc(OC)ccc12	59*	·	-2	·	·	97*	53*	60*
O=c1[nH]c2ccccc2n1C1CCN(C(c2ccccc2OC(F)(F)F)c2nnnn2Cc2ccccc2)CC1 (centres undefined)	42*	34	33	·	37	-6	15*	28
